{
  "source": "ChEMBL document CHEMBL2218924",
  "about": "“A broad activity screen in support of a chemogenomic map for kinase signalling research and drug discovery” (Biochem J, 2013)",
  "key": {"[1]": {"molecular_target": "T1, Ephrin type-A receptor 3 (Homo sapiens) (UniProt P29320)", "T1 sequence (whole entry)": "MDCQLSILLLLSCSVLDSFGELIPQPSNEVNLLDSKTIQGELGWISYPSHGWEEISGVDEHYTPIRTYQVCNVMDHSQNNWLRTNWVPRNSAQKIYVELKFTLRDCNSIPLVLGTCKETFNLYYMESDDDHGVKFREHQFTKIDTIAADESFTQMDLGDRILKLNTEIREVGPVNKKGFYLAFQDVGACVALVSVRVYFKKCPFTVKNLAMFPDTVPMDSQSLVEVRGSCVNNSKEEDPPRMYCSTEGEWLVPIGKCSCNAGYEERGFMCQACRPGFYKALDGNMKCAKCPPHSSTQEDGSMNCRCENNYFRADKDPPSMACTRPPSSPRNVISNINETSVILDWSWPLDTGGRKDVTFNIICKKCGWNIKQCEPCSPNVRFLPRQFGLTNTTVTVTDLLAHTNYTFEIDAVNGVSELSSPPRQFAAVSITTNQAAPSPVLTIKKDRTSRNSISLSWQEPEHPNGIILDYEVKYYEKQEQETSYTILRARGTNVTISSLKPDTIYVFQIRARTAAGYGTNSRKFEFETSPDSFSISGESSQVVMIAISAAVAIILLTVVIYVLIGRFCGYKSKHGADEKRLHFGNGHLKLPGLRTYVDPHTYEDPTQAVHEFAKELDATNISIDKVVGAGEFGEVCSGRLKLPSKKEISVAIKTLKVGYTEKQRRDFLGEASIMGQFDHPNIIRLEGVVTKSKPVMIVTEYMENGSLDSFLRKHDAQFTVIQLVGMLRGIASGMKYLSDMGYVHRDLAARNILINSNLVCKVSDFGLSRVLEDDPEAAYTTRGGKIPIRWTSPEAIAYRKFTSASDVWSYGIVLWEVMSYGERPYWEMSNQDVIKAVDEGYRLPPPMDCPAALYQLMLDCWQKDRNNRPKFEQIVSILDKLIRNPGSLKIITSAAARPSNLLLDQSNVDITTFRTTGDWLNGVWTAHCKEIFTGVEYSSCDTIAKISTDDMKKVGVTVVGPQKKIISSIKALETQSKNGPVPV", "conditions": "at 10 µM"}, "[2]": {"molecular_target": "Ephrin type-A receptor 4 (Homo sapiens) (UniProt P54764)", "sequence (P54764 whole entry)": "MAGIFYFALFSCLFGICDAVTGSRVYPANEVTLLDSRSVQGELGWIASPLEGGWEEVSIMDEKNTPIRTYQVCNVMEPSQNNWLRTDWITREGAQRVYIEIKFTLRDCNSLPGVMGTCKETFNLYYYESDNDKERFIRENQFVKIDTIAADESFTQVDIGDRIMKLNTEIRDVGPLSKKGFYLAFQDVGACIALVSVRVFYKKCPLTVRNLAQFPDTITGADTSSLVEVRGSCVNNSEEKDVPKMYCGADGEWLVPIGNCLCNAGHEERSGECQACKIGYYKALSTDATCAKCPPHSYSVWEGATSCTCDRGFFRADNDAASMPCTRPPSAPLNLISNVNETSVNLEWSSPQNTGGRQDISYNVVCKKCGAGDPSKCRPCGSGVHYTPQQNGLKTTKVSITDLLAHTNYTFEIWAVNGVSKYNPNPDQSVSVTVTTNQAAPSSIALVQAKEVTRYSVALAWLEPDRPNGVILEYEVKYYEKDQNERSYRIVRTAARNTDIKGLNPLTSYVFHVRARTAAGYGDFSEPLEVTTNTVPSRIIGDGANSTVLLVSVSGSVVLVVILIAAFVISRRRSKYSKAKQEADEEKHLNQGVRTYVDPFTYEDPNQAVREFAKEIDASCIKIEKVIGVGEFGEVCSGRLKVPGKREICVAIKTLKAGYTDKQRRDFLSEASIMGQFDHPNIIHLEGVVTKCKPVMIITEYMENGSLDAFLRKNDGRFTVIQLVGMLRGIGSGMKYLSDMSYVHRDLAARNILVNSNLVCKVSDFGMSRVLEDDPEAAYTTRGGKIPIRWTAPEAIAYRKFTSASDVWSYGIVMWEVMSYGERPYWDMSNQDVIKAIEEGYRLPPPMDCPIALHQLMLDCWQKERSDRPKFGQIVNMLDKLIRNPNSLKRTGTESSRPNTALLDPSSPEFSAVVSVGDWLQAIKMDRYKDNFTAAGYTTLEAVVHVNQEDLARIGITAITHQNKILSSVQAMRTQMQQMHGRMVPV", "conditions": "at 1 µM"}, "[3]": {"molecular_target": "Ephrin type-A receptor 4 (Homo sapiens) (UniProt P54764)", "conditions": "at 10 µM"}, "[4]": {"molecular_target": "Ephrin type-A receptor 5 (Homo sapiens) (UniProt P54756)", "sequence (P54756 whole entry)": "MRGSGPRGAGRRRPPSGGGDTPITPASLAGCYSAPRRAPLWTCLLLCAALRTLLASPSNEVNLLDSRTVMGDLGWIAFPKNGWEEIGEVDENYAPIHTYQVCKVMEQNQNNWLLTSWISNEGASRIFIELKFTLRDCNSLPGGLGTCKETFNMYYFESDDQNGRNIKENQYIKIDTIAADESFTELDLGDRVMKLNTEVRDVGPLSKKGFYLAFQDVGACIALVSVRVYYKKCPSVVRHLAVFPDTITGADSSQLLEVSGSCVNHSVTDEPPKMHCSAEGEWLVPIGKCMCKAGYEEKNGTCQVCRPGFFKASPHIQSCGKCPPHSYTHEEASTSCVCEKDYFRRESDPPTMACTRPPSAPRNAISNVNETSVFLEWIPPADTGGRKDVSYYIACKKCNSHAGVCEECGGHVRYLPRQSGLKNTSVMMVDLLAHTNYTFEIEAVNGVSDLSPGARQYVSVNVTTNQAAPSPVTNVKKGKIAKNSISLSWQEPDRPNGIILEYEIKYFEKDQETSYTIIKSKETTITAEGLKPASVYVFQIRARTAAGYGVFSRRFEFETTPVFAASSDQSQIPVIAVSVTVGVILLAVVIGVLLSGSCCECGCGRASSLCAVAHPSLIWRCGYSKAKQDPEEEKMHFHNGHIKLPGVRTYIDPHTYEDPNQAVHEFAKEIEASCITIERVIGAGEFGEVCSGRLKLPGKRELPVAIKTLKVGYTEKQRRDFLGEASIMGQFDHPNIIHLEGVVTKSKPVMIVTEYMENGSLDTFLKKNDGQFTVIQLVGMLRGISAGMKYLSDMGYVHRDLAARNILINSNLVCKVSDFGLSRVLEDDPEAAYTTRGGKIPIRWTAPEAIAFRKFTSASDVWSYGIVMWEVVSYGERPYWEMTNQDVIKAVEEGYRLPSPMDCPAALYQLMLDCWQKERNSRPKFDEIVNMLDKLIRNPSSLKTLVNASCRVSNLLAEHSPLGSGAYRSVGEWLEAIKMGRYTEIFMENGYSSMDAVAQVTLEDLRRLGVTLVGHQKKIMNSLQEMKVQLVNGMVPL", "conditions": "at 1 µM"}, "[5]": {"molecular_target": "Ephrin type-A receptor 5 (Homo sapiens) (UniProt P54756)", "conditions": "at 10 µM"}, "[6]": {"molecular_target": "Ephrin type-A receptor 7 (Homo sapiens) (UniProt Q15375)", "sequence (Q15375 28-998 limits assumed)": "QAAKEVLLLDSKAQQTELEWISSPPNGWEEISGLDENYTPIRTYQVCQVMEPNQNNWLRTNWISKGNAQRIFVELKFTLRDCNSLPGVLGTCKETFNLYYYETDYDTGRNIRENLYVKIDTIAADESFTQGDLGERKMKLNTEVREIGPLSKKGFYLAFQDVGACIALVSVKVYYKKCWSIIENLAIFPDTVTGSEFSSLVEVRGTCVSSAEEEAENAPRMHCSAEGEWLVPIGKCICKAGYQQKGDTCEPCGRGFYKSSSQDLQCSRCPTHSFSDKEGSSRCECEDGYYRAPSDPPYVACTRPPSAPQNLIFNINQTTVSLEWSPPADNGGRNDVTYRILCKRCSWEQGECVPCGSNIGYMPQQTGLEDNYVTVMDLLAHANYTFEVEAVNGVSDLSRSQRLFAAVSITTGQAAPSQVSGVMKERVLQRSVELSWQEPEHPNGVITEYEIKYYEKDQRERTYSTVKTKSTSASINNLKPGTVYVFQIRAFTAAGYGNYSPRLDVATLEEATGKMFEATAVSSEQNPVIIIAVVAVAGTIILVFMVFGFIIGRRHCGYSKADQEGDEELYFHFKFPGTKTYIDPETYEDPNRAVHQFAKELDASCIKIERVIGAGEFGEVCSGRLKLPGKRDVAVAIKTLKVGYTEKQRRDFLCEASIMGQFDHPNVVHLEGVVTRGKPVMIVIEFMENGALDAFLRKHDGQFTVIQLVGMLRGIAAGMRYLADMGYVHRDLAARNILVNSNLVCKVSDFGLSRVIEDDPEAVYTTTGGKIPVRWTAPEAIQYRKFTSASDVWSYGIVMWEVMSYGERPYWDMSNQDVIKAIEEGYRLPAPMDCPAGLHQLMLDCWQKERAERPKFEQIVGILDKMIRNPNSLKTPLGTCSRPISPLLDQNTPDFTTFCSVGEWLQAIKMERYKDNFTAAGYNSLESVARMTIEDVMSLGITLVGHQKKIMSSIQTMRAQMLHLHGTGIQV", "conditions": "at 1 µM"}, "[7]": {"molecular_target": "Ephrin type-A receptor 7 (Homo sapiens) (UniProt Q15375)", "conditions": "at 10 µM"}, "[8]": {"molecular_target": "T2, Ephrin type-A receptor 8 (Homo sapiens) (UniProt P29322)", "T2 sequence (whole entry)": "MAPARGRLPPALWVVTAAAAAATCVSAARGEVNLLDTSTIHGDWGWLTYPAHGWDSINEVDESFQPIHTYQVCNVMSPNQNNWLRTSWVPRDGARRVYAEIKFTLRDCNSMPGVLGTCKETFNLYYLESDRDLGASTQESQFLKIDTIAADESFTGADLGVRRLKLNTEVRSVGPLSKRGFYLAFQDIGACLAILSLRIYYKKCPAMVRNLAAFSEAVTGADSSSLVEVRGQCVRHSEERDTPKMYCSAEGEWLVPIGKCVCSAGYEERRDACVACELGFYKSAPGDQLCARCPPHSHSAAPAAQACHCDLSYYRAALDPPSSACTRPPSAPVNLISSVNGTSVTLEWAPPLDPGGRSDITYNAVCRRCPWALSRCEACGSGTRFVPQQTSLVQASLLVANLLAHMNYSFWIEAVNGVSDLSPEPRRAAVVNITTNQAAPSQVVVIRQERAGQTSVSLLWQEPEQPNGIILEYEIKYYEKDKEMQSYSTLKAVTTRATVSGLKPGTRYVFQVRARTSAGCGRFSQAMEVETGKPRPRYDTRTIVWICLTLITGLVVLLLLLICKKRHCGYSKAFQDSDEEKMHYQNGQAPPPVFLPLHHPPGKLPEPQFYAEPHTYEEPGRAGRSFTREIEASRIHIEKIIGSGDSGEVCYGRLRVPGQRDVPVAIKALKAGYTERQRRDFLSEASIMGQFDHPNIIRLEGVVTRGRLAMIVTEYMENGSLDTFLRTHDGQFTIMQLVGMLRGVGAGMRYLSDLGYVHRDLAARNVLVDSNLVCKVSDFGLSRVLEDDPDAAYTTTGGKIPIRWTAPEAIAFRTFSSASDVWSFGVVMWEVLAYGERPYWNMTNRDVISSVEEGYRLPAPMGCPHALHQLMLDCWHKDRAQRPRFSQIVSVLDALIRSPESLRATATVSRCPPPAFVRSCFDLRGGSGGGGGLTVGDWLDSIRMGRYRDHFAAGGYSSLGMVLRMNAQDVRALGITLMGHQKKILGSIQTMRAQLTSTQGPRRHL", "conditions": "at 1 µM"}, "[9]": {"molecular_target": "T2, Ephrin type-A receptor 8 (Homo sapiens)", "conditions": "at 10 µM"}, "[10]": {"molecular_target": "T3, Ephrin type-B receptor 1 (Homo sapiens) (UniProt P54762)", "T3 sequence (whole entry)": "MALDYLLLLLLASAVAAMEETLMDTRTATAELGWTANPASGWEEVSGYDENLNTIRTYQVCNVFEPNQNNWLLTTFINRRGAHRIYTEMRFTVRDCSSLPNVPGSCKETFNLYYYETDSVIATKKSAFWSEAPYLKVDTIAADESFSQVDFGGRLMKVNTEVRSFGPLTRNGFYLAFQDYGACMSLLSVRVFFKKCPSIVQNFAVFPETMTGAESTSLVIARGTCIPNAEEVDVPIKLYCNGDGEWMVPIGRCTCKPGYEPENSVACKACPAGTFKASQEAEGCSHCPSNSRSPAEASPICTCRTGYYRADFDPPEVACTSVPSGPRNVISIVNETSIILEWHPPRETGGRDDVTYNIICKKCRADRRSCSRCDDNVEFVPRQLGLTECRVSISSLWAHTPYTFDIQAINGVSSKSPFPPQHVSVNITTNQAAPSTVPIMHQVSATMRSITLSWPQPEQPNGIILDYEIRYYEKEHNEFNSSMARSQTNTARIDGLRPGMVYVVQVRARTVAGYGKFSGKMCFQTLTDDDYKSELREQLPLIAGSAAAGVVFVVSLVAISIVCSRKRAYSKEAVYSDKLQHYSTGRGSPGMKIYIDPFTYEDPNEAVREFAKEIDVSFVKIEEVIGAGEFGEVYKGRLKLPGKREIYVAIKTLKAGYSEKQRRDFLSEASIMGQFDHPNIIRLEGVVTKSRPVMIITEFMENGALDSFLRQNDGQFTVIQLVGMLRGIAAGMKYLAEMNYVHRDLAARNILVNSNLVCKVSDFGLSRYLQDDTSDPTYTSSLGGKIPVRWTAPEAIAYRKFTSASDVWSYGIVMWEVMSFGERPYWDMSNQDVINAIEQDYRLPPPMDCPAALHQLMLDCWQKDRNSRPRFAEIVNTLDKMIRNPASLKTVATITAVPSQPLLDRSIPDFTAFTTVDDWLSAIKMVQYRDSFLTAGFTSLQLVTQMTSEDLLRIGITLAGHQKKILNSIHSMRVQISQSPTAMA", "conditions": "at 1 µM"}},
  "data": [
    {"smiles": "Cc1ccc(S(=O)(=O)/C=C/C#N)cc1", "values": [
      {"measurement": "residual activity", "setting": "[1]", "result": 105, "unit": "%"},
      {"measurement": "residual activity", "setting": "[2]", "result": 106, "unit": "%"},
      {"measurement": "residual activity", "setting": "[3]", "result": 110, "unit": "%"},
      {"measurement": "residual activity", "setting": "[4]", "result": 107, "unit": "%"},
      {"measurement": "residual activity", "setting": "[5]", "result": 101, "unit": "%"},
      {"measurement": "residual activity", "setting": "[6]", "result": 94, "unit": "%"},
      {"measurement": "residual activity", "setting": "[7]", "result": 96, "unit": "%"},
      {"measurement": "residual activity", "setting": "[8]", "result": 94, "unit": "%"},
      {"measurement": "residual activity", "setting": "[9]", "result": 102, "unit": "%"},
      {"measurement": "residual activity", "setting": "[10]", "result": 93, "unit": "%"}
    ]}
  ]
}
